For 16 molecules, outcome and inhibition results are on record in PubChem BioAssay.

For assay [1], the system named is TRPC4 beta (transient receptor potential cation channel C4), mouse. The assay can be described thus: TRPC4 cation channel opening, retest – cell-based, Fluo4 calcium, HEK293 TRPC4beta/mu-opioid, duplicates, 10 µM, confirmation (AID 2426;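 active means fluorescence ratio normalized to control raised more than 50% in primary screen plus both repeat runs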). To be noted: Fluo4 calcium fluorescence, at 10 µM; stronger effect = higher value.
For assay [2], the system named is transient receptor potential cation channel C4 beta (TRPC4), mouse. Put plainly: TRPC4 cation channel opening, second retest – cell-based, second round, Fluo4, HEK293 TRPC4beta/mu-opioid, 1 µM, confirmation (AID 2461;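 active means primary screen active and over 50% activation in each of two duplicate runs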). To be noted: Fluo4 calcium fluorescence, at 1 µM; stronger effect = higher value.
Assay [3] relates to TRPC4 (transient receptor potential cation channel C4 beta), mouse. The assay can be described thus: potentiation of DAMGO EC20 TRPC4 response – cell-based, second round, Fluo-4, HEK293 TRPC4beta/mu-opioid, 1 µM, confirmation (AID 2554;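 active means primary screen hit whose fluorescence ratio, in both repeats, exceeds the weak agonist control mean by 3 SD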). To be noted: DAMGO EC20, Fluo-4 calcium flux, at 1 µM; stronger effect = higher value.
The test system of assay [4] is TRPC4 beta (transient receptor potential cation channel C4), mouse. Put plainly: potentiation of DAMGO EC20 TRPC4 response – cell-based, Fluo-4, HEK293 TRPC4beta/mu-opioid, confirmation (AID 2555;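 active means primary screen hit whose calcium fluorescence ratio, in both repeats, exceeds the weak agonist control mean by 3 SD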). To be noted: DAMGO EC20, Fluo-4 calcium flux, at 10 µM; stronger effect = higher value.
In assay [5] the target is Short transient receptor potential channel 4 (Mus musculus) (UniProt Q9QUQ5). Put plainly: blockers of DAMGO-evoked TRPC4 calcium flux – cell-based, Fluo4, HEK293 TRPC4beta/mu-opioid, confirmation (AID 2636;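 active means calcium signal cut by more than 3 SD below the full-agonist control yet still positive, in both repeats and the earlier primary screen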). To be noted: at 10 µM; stronger effect = higher value. (In general: A change in cytosolic calcium serves as a functional read-out for many receptors and channels.)
Chain of Short transient receptor potential channel 4 (Mus musculus) (Q9QUQ5 whole entry, looked up): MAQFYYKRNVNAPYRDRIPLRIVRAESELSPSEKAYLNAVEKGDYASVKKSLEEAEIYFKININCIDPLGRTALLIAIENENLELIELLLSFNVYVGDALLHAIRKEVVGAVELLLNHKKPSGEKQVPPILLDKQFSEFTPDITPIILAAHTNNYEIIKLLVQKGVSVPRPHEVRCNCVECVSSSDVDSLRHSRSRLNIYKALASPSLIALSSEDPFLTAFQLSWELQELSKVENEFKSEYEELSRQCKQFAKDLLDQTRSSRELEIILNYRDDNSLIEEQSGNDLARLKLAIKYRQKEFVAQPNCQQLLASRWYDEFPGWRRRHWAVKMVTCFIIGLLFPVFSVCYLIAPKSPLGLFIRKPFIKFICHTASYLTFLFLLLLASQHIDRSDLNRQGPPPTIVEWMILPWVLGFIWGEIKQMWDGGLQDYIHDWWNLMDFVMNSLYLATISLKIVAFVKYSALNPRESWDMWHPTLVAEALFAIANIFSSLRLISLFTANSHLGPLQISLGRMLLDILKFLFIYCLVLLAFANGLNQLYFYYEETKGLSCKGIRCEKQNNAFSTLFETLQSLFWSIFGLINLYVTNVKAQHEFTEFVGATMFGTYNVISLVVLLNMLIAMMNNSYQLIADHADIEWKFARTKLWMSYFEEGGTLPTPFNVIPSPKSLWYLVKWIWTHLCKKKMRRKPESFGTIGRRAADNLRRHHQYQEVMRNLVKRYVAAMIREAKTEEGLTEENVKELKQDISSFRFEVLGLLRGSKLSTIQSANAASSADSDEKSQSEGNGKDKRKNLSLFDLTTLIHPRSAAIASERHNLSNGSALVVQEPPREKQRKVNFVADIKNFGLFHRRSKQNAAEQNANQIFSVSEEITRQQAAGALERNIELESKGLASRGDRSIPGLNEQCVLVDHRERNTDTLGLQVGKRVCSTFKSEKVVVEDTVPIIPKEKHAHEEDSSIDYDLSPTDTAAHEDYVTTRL
The target is the same in assay [6]. The assay can be described thus: blockers of DAMGO-evoked TRPC4 calcium flux – cell-based, second round, Fluo4, HEK293 TRPC4beta/mu-opioid, 1 µM, confirmation (AID 2637;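 active means calcium signal ratio cut to more than 3 SD under the fully stimulated control mean yet still positive, in both repeats and the primary screen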;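 on inhibition: percent of integrated ratio relative to wells lacking test compound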). To be noted: at 1 µM; stronger effect = higher value.
For assay [7] the target is unchanged. Put plainly: calcium entry via TRPC4 opening agents – cell-based, HEK293 TRPC4/mu-opioid, Fluo-4 calcium, dose response (AID 434937;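 active means primary screen activator hit with a dose response curve and TRPC4 channel activation at any tested dose; inactive means no activation, no dose response, or not a primary hit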).
Assay [8] shares this target. Put plainly: potentiation of DAMGO-evoked TRPC4 calcium signal – cell-based, HEK293 TRPC4/mu-opioid, Fluo-4 calcium, EC20 DAMGO, dose response (AID 434941).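 Further: calcium entry triggered by an EC20 dose of DAMGO at the co-expressed mu-opioid receptor.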
The target in assay [9] is Short transient receptor potential channel 6 (Mus musculus) (UniProt Q61143). The assay can be described thus: TRPC6 blockade by TRPC4 inhibitor hits – cell-based, HEK293, membrane potential dye, duplicate, selectivity assay for TRPC4 inhibitor project, confirmation (AID 434948;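 active means active in primary screen and both duplicates, each dropping signal beyond three positive-control SD with fluorescence still positive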). To be noted: HEK293 TRPC6, membrane potential dye fluorescence, at 10 µM, stimulated with maximal-effect acetylcholine; stronger effect = higher value.
Chain of Short transient receptor potential channel 6 (Mus musculus) (Q61143 whole entry, looked up): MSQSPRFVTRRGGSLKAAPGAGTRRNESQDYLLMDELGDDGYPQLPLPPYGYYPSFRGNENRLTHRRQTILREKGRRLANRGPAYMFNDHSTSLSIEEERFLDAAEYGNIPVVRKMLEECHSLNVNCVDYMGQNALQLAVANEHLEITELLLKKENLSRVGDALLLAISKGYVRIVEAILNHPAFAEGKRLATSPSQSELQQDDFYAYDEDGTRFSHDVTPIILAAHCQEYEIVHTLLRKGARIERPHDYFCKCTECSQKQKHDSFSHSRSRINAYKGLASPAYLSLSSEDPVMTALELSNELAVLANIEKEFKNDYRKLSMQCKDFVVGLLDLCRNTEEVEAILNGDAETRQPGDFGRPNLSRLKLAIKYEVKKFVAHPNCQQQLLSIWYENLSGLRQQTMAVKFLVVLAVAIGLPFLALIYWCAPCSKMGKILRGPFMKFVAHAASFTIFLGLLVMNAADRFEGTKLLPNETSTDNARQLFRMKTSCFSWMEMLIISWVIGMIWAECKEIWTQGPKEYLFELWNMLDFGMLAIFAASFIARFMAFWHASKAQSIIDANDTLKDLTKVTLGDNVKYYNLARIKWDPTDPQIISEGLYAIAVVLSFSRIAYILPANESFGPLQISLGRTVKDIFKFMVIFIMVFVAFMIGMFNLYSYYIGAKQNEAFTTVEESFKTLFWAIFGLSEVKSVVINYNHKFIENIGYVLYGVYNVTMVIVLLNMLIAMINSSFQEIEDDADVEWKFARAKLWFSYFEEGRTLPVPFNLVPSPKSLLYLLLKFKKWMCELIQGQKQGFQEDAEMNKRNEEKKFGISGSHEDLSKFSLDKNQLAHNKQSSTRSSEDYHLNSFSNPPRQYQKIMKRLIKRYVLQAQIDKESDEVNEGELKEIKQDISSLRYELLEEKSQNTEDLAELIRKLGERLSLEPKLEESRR

The target is the same in assay [10]. Put plainly: TRPC6 opening by TRPC4 activator hits – cell-based, HEK293, membrane potential dye, duplicate, selectivity assay for TRPC4 activator project, confirmation (AID 434950;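 active means membrane potential signal rise above negative control mean plus 3 SD in both duplicates, also active in the earlier TRPC4 screen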). To be noted: HEK293 TRPC6, membrane potential fluorescence, at 10 µM; activation: stronger effect = higher value; outcome: activation.
Assay [11] shares this target. Put plainly: positive modulators of mouse TRPC6 channel – HEK293 cells, membrane potential dye, duplicate, selectivity assay for TRPC4 potentiator project, confirmation (AID 434952;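 active means compound raising the membrane signal above positive-control mean plus 3 SD in both repeats, and a primary screen hit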). The conditions noted are these: HEK293 TRPC6, membrane potential dye fluorescence, at 10 µM, maximal acetylcholine added after compound; stronger effect = higher value.
Assay [12] has as its target Short transient receptor potential channel 4 (Mus musculus) (UniProt Q9QUQ5). Put plainly: calcium flux activators in TRPC4/5HT1a cells, counter-screen for TRPC4 activator project, cell-based, second counter screen, HEK293 TRPC4/5HT1a, Fluo-4 (AID 434977;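 active means calcium signal rise above buffer-control mean plus 5 SD in both duplicates, and also a hit in the primary screen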). The conditions noted are these: Fluo-4 calcium flux, at 10 µM; stronger effect = higher value.
A short description of assay [13]: serotonin-gated TRPC4 signal block – cell-based, second counter screen, HEK293 TRPC4/5HT1a, Fluo-4, counter-screen for TRPC4 inhibitor project, confirmation (AID 434978;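 active means primary screen active whose calcium signal fell more than 3 SD beyond the full-serotonin control mean in both duplicate plates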;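 on outcome: serotonin given first at submaximal then at maximal dose after compound preincubation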). To be noted: Fluo-4 calcium flux, at 10 µM, serotonin added to trigger calcium flux; stronger effect = higher value. (Counterscreens check selectivity or assay interference.)
The subject of assay [14] is TRPC4 (mouse), co-expressed with 5HT1a in HEK293. The assay can be described thus: enhancement of serotonin-evoked TRPC4 response – cell-based, second counter screen, HEK293 TRPC4/5HT1a, Fluo-4, counter-screen for TRPC4 potentiator project, confirmation (AID 434979;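 active means signal rise over 3 SD above mean of control wells given weak agonist, in both repeats and first screen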). The conditions noted are these: Fluo-4 calcium flux, at 10 µM, serotonin added at its EC20 dose; stronger effect = higher value.

The nature of assay [15]: nonspecific calcium rise without TRPC4 – cell-based, HEK293 mu-opioid receptor line, counter-screen for TRPC4 activator project, confirmation (AID 449723;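 active means hit in primary screen, with calcium signal over 5 SD above buffer well mean in both duplicates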;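 further: counter screen cells carry the mu-opioid receptor alone and lack TRPC4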). To be noted: HEK293 mu-opioid cells, Fluo-4 calcium fluorescence, at 10 µM; stronger effect = higher value.
The nature of assay [16]: nonspecific potentiation of DAMGO calcium response – cell-based, HEK293 mu-opioid receptor line, counter-screen for TRPC4 allosteric potentiator project, confirmation (AID 449724;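 active means calcium signal rise more than 3 SD above the low-dose agonist control mean, in both duplicate plates and the primary screen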;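 further: HEK293 cells carrying mu-opioid receptor only with no TRPC4 channel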). To be noted: HEK293 mu-opioid receptor cells, Fluo-4 calcium flux, at 10 µM, compound added before EC20 DAMGO stimulus; stronger effect = higher value.

For some of these results: Results with a measured potency or affinity are listed apart. Activity calls are given as the source filed them.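 How the source made its calls, unless noted: active means earlier screen potentiator hit that boosts the TRPC4 ion channel at some dose, with a dose response; inactive means no potentiation, no dose response, or not a prior hit.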

The inhibition is the drop in the measured response relative to a control, in per cent. In the case of `OC1(c2ccc(F)cc2)CCN(Cc2ccccc2)C1` (stereo unspecified), the outcome in [1], in assay [2], in assay [3], in assay [4], in assay [7] and in [8] was inactive. Moreover, the outcome in [9], in assay [10], in assay [11], in assay [12], in assay [14] and in assay [15] was inactive. In assay [16], the result was inactive. In addition, the inhibition was 98% (active) in [5], 55% (active) in [6] and 18.4% (active) in assay [13].

Regarding `CCOC(=O)CSc1nc2c(sc(=S)n2Cc2ccco2)c(=O)n1-c1ccccc1`, the outcome in assay [1], in [2], in assay [3], in assay [4], in assay [7] and in [8] was inactive. Besides, the call in assay [9], in assay [10], in assay [11], in assay [12], in assay [13] and in [14] was inactive. The result in [15] and in [16] was inactive. The inhibition is 68% (active) in assay [5] and 42% (active) in assay [6].

As for `OCCNc1nc2ccccc2n1CCN1CCCCC1`, the result in [1], in assay [2], in [3], in assay [4], in assay [6] and in assay [7] was inactive. Besides, the result in [8], in assay [9], in assay [10], in [11], in assay [12] and in assay [14] was inactive. Also, the result in [15] and in assay [16] was inactive. For the same molecule, the results for the inhibition in assay [5] and in assay [13] were 91% (active) and 22.9% (active), respectively.

Consider `CCCn1c(=N)n(CC(=O)C(C)(C)C)c2ccccc21`, for which the result in assay [1], in assay [2], in assay [3], in [4], in assay [6] and in assay [7] was inactive. Besides, the outcome in assay [8], in [9], in assay [10], in assay [11], in assay [12] and in [14] was inactive. In addition, the result in [15] and in assay [16] was inactive. Also, the inhibition in assay [5] was 92% (active); in [13], 42.4% (active).

Take `Cc1ccc(N(CC(=O)NC2CCCC2)C(=O)CNC(=O)c2cccs2)cc1F`: the result in assay [1], in assay [2], in [3], in assay [4], in assay [6] and in assay [7] was inactive. In addition, the outcome in assay [8], in assay [9], in assay [10], in [11], in [12] and in [13] was inactive. The outcome in assay [14], in assay [15] and in assay [16] was inactive. Further, the inhibition in assay [5] is 70% (active).

On to `N#Cc1c(NC(=O)C2CC(Cl)=CCC2C(=O)O)sc2c1CCCCC2` (stereo unspecified), for which the result in [1], in [2], in assay [3], in assay [4], in assay [6] and in assay [7] was inactive. The outcome in assay [8], in assay [9], in assay [10], in assay [11], in assay [12] and in assay [14] was inactive. For the same molecule, the outcome in [15] and in assay [16] was inactive. In addition, the inhibition is 51% (active) in assay [5] and 18.6% (active) in assay [13].

Regarding `NC(=O)c1nsc(C(=O)N(Cc2ccccc2F)C(C(=O)NCC2CCCO2)c2ccc(F)cc2)c1N` (stereo unspecified), the result in [1], in assay [2], in assay [3], in assay [4], in assay [7] and in assay [8] was inactive. Also, the result in [9], in assay [10], in assay [11], in [12], in assay [14] and in assay [15] was inactive. The result in [16] was inactive. In addition, the inhibition is 93% (active) in assay [5], 50% (active) in [6] and 26.4% (active) in assay [13].

For `Cc1cc(N2CCCCCC2)nc2ccccc12`, the result in assay [1], in assay [2], in assay [3], in [4], in [7] and in [8] was inactive. Moreover, the molecule was classed as inactive in [9], in assay [10], in [11], in assay [12], in assay [14] and in assay [15]. The outcome in [16] was inactive. Moreover, the inhibition was 87% (active) in assay [5], 55% (active) in assay [6] and 15.6% (active) in assay [13].

For `Cc1cc(OCc2cc(C(=O)NCCN3CCCCC3CO)no2)cc(C)c1Cl` (stereo unspecified), the result in assay [1], in assay [2], in assay [3], in assay [4], in assay [6] and in assay [7] was inactive. Besides, the outcome in [8], in assay [9], in assay [10], in assay [11], in assay [12] and in assay [14] was inactive. For the same molecule, the result in [15] and in [16] was inactive. Also, the inhibition in assay [5] is 93% (active); in [13], 21.5% (active).

With `COc1ccc(Nc2cc(C)nc3ccccc23)cc1`, the result in [1], in [2], in assay [3], in assay [4], in assay [6] and in assay [7] was inactive. Moreover, the outcome in [8], in assay [10], in assay [11], in [12], in [14] and in assay [15] was inactive. Further, the outcome in [16] was inactive. Besides, the inhibition in assay [5] was 86% (active); in assay [9], 39% (active); in assay [13] it was 28.9% (active).

Take `Cc1ccc2nc3c(c(N)c2c1)CCN3C`: the outcome in assay [1], in [2], in assay [3], in assay [4], in assay [7] and in [8] was inactive. The outcome in [10], in assay [11], in assay [12], in assay [14], in [15] and in assay [16] was inactive. The inhibition in [5] is 90% (active); in assay [6], 51% (active); in assay [9], 35.5% (active); in [13], 15.4% (active).

On to `CCCCCn1c2c(c(=N)c3ccccc31)CCC2`, for which the result in assay [1], in assay [2], in assay [3], in assay [4], in assay [7] and in [8] was inactive. Also, the molecule was called inactive in assay [10], in [11], in assay [12], in assay [14], in [15] and in [16]. In addition, the inhibition is 96% (active) in assay [5], 75% (active) in assay [6], 1.5% (active) in [9] and 13.9% (active) in [13].

Consider `CCCCN(CCCC)/C(N)=N/c1nc(C)cc(C)n1`, for which the outcome in [1], in assay [2], in assay [3], in [4], in assay [5] and in [6] was inactive. Also, the result in assay [7], in [8], in assay [9], in assay [10], in assay [11] and in [12] was inactive. In addition, the outcome in assay [14], in assay [15] and in assay [16] was inactive. Moreover, in assay [13], the inhibition is 35.1% (active).

As for `COCCCNc1cc(C)nc2ccccc12`, the result in [1], in [2], in assay [3], in [4], in assay [6] and in assay [7] was inactive. The outcome in [8], in assay [10], in [11], in assay [12], in [13] and in [14] was inactive. Further, the outcome in assay [15] and in assay [16] was inactive. The results for the inhibition in assay [5] and in assay [9] were 94% (active) and 50.5% (active), respectively.

Take `COc1cc(C(=O)N(CCc2ccccc2)C2=CC3CCC(C2)N3C)cc(OC)c1OC` (stereo unspecified): the result in assay [1], in [2], in assay [3], in [4], in assay [5] and in assay [7] was inactive. Besides, the outcome in assay [8], in assay [9], in [10], in assay [11], in [12] and in [13] was inactive. Besides, the outcome in [14], in [15] and in assay [16] was inactive. In addition, the inhibition in assay [6] is 54% (active).

As for `COc1ccc(CN(C(=O)c2snc(C(N)=O)c2N)C(CC(C)C)C(=O)NC2CCCCC2)cc1` (stereo unspecified), the result in assay [1], in [2], in assay [3], in assay [4], in [6] and in assay [7] was inactive. Moreover, the outcome in [8], in assay [9], in assay [10], in [11], in assay [12] and in [14] was inactive. Besides, the outcome in [15] and in [16] was inactive. Also, the inhibition in assay [5] was 82% (active); in assay [13], 30.8% (active).
